Test results reported in PubChem BioAssay (EPA / NIEHS).
Several values for one entry are separate records, joined by “and”; a condition that tells them apart may be missing. Equal entries are not always repeated. Where a structure was tested more than once in an assay, its records may differ in their call. Activity calls are given as the source filed them. How the source made its calls: active means hit-call score of the fitted dose curve at least 0.9, where 1 is the maximum; inactive means score below 0.9.

These compounds were tested on Interferon-gamma inducible Protein 10 (IP10), CXCL10 (gene 3627) (assay: BSK_hDFCGF_IP10: BioMAP Diversity Plus: hDFCGF Assay for Interferon-gamma inducible Protein 10 (IP10) Biomarker Activity (AID 2283053)). Details: primary human foreskin fibroblasts; actives raise or lower the signal.
Description: BSK_hDFCGF is a cell-based, multiplexed-readout assay that uses foreskin fibroblast, a human skin primary cell, with measurements taken at 24 hours after chemical dosing in a 96-well plate.BSK_hDFCGF_IP10 is an assay component measured in the BSK_hDFCGF assay. It measures IP-10 antibody related to regulation of gene expression using ELISA technology.Data from the assay component BSK_hDFCGF_IP10 was analyzed into 1 assay endpoint. This assay endpoint, BSK_hDFCGF_IP10, was analyzed with bidirectional fitting relative to DMSO as the negative control and baseline of activity. Using a type of binding reporter, gain or loss-of-signal activity can be used to understand changes in the signaling as they relate to the gene CXCL10. Furthermore, this assay endpoint can be referred to as a primary readout, because this assay has produced multiple assay endpoints where this one serves a signaling function. To generalize the intended target to other relatable targets, this assay endpoint is annotated to the cytokine intended target family, where the subfamily is chemotactic factor.
The levels of cell surface (or secreted, indicated by the prefix "s") biomarker endpoints were measured by ELISA. Overt cytotoxicity to cells in confluent adherent cultures (all systems other than the BT system) was assessed by measuring total protein levels using sulforhodamine B (SRB) staining in parallel cultures at the time of biomarker measurements, indicated as SRB endpoints. For proliferation assays for adherent cell types, individual cell types are cultured at sub-confluence and relative cell numbers quantified by SRB staining at time points optimized for each system (48 h: 3C and CASM3C systems; 72 h: BT and HDF3CGF systems; 96 h: SAg system). SRB was performed by staining cells with 0.1% SRB after fixation with 10% TCA and reading wells at 560 nm.Viability and proliferation of PBMC (T cells) was quantified by Alamar Blue reduction for the SAg and BT systems. For PBMC viability (referred to as PBMC Cytotoxicity within the assay endpoint names), cells were plated (75,000/well in a 96-well plate) and then chemical samples added for 1 h before addition of activators, SEB and TSST-1 (20 ng/mL final concentration each). Cells were incubated for 90 h. Then, Alamar Blue (20 uL/well) (Invitrogen, Cat DAL1100) was added for 6 h, and the plates were read with a fluorescence microplate reader at 546/580 nm (excitation/emission). For PBMC proliferation, cells were plated and activated as above but incubated for only 16 h prior to addition of Alamar Blue. Plates were read after 6 h.

Row | Compound | outcome | AC50
1 | CC1=C(C(=O)Nc2ccccc2)SCCO1 | inactive | –
2 | CCCN(CCC)c1c([N+](=O)[O-])cc(S(N)(=O)=O)cc1[N+](=O)[O-] | inactive | 32.5 µM (active) and 31.4 µM (active)
3 | COC(=O)c1ccccc1C(=O)OC | inactive | –
4 | CC(C)Oc1cc(-n2nc(C(C)(C)C)oc2=O)c(Cl)cc1Cl | – | 29.8 µM (active)
5 | COP(=S)(OC)Oc1nc(Cl)c(Cl)cc1Cl | – | 25.4 µM (active)
6 | COC(=O)C=C(C)OP(=O)(OC)OC | inactive | –
7 | N#Cc1cc(Br)c(O)c(Br)c1 | – | 10.9 µM (active)
8 | CC(C)(C)c1ccc(CSc2cnn(C(C)(C)C)c(=O)c2Cl)cc1 | inactive | –
9 | C=CCC1=C(C)C(OC(=O)C2C(C=C(C)C)C2(C)C)CC1=O (stereo not given) | – | 31.7 µM (active) [middle of 4 runs]
10 | CO/C=C(/C(=O)OC)c1ccccc1Oc1cc(Oc2ccccc2C#N)ncn1 | inactive | 12.1 µM (active)
11 | N#Cc1nn(-c2c(Cl)cc(C(F)(F)F)cc2Cl)c(N)c1S(=O)C(F)(F)F (stereo not given) | – | 2.24 µM (active)
12 | OC(c1ccc(Cl)cc1)(c1cncnc1)c1ccccc1Cl (stereo not given) | inactive | –
13 | COc1nc(NC(C)C)nc(NC(C)C)n1 | inactive | –
14 | COC(=O)N(OC)c1ccccc1COc1ccn(-c2ccc(Cl)cc2)n1 | inactive | –
15 | CCCCC(CC)COC(=O)c1ccccc1C(=O)OCC(CC)CCCC (stereo not given) | – | 16.6 µM (active)
16 | CNC(=S)S | – | 20 µM (active)
17 | CCON=C(CC)C1=C(O)CC(c2c(C)cc(C)cc2C)CC1=O (stereo not given) | inactive | –
18 | CCNc1nc(Cl)nc(NCC)n1 | inactive | –
19 | CCOC(=O)CC(SP(=S)(OC)OC)C(=O)OCC (stereo not given) | inactive | –

Row | Compound | outcome | AC50
20 | CNC(=O)ON=CC(C)(C)SC | – | 5.4 µM (active)
21 | COc1ccc(C(c2ccc(OC)cc2)C(Cl)(Cl)Cl)cc1 | – | 20 µM (active)
22 | COc1nc(C)nc(NC(=O)NS(=O)(=O)c2ccccc2CCC(F)(F)F)n1 | – | 148 nM (active) and 33.8 µM (active) and 3.97 µM (active)
23 | COC(=O)C(C)Oc1ccc(Oc2ccc(Cl)cc2Cl)cc1 (stereo not given) | inactive | –
24 | CCCCNC(=O)OCC#CI | – | 3.5 µM (active) and 5.34 µM (active)
25 | C#CCOS(=O)OC1CCCCC1Oc1ccc(C(C)(C)C)cc1 (stereo not given) | – | 7.97 µM (active)
26 | CC(C)C1(C)N=C(c2nc3ccccc3cc2C(=O)O)NC1=O (stereo not given) | inactive | –
27 | Cc1cc(Cl)ccc1OCC(=O)O | inactive | –
28 | N#CC(CCc1ccc(Cl)cc1)(Cn1cncn1)c1ccccc1 (stereo not given) | inactive | –
29 | CC1COC(Cn2cncn2)(c2ccc(Oc3ccc(Cl)cc3)cc2Cl)O1 (stereo not given) | – | 37.9 µM (active)
30 | Cc1c(F)c(F)c(COC(=O)C2C(/C=C(\Cl)C(F)(F)F)C2(C)C)c(F)c1F (stereo not given) | inactive | –
31 | CCCCOC(=O)c1ccccc1C(=O)OCCCC | – | 13.9 µM (active) and 11.8 µM (active)
32 | CCCCNC(=O)n1c(NC(=O)OC)nc2ccccc21 | – | 33.8 µM (active)
33 | CON(C)C(=O)Nc1ccc(Cl)c(Cl)c1 | inactive | –
34 | COP(N)(=O)SC (stereo not given) | inactive | –
35 | Oc1ccccc1-c1ccccc1 | inactive | –
36 | Fc1ccc(Oc2ccnc3cc(Cl)cc(Cl)c23)cc1 | – | 24.3 µM (active)
37 | COc1cnc(OC)n2nc(NS(=O)(=O)c3c(OCC(F)F)cccc3C(F)(F)F)nc12 | inactive | –
38 | CCOc1cc(Oc2ccc(C(F)(F)F)cc2Cl)ccc1[N+](=O)[O-] | – | 6.48 µM (active)
